Rows were chosen to be rich in hits. Some 4.4% of all compounds tested hit in one or more screens of this group.
TRHR agonist: qHTS for Small Molecule Agonists and Allosteric Enhancers of Human TRH Receptor: Primary Screen for Agonists; Thyrotropin-releasing hormone receptor (Homo sapiens), P34981; AID 493084, 2011; 0.18% of 360,000 active; activation, % at 2 µM; TRHR cells, calcium flux fluo-8, FDSS agonist mode; also: 0% is about no effect
Target sequence (P34981 whole entry, looked up): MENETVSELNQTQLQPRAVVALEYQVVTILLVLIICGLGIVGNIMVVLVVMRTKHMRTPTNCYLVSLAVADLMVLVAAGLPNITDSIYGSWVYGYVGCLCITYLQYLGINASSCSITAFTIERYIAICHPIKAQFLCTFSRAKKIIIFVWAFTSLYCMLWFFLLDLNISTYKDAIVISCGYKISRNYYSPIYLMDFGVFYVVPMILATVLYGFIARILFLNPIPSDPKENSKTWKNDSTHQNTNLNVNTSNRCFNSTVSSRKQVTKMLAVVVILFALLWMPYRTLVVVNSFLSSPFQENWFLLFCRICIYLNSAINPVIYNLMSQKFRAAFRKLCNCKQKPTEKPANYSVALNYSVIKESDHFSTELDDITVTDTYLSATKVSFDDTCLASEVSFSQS
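TRHR-expressing cells loaded with fluo-8 calcium dye; 23 nL library compound pin-transferred, kinetic FDSS fluorescence (Ex 480/Em 530) recorded about 180 s for agonist-induced calcium release, before a 10 nM TRH EC20 addition for potentiator mode.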
USP1-UAF1 inh: Inhibitors of USP1/UAF1: Primary Screen. Potency, µM (top dose mostly 57.1 µM), for the others: top-dose activity change, negative = inhibition, actives largely listed as inhibitors. recombinant USP1/UAF1, Ub-Rhodamine cleavage fluorescence. 0.23% of 390,000 active. Ubiquitin carboxyl-terminal hydrolase 1 (Homo sapiens), O94782; active = well fitted inhibition curve with a large enough effect; inconclusive = small, poorly fitted or top-dose-only effect; inactive = no such curve, though single readings can be large or run the other way; also: potency is read from the fitted curve at half-maximal effect; % is scaled to controls: 0 for no effect and ±100 for the full control effect; nearly all actives have a fitted effect of over 60% in size
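USP1/UAF1 complex (1 nM) preincubated 15 min at room temperature with compound, then Ub-Rho substrate (150 nM final) added. Kinetic fluorescence at 480/540 nm over 6 reads at 60 s intervals; 50 mM HEPES pH 7.8, 0.5 mM EDTA, 0.1 mg/ml BSA, 1 mM TCEP, 0.01% Tween-20.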
D1 antagonist: Antagonist of Human D 1 Dopamine Receptor: qHTS | HEK293 TREx D1 cells, calcium flux, dopamine EC80; stronger effect = lower value | activity change, negative = inhibition, % at 10 µM | 3.2% of 360,000 active | AID 504652, 2011; in the data active = activity change below about -30%; also: % is scaled to controls: 0 for no effect and ±100 for the full control effect
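Kinetic fluorescence of a calcium dye serves as the read-out. D1-expressing Hek293 Trex cells, induced overnight at 30 C, are exposed to compound for 180 s before an EC80 dopamine addition, then read 180 s further.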
D1 ag: Allosteric Agonists of the Human D1 Dopamine Receptor: qHTS; 1% of 360,000 active; activation, % at 2 µM; HEK293 T-REx D1 cells, calcium flux, agonist mode; also: 0% is about no effect
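Agonism was scored from calcium flux recorded over 180 s (1 read/s) after pintool compound addition, following a 10-cycle baseline. Cells were inducible force-coupled HEK293 TREx D1, plated overnight at 30 C and loaded with no-wash calcium dye.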
TRHR PAM: qHTS for Small Molecule Agonists and Allosteric Enhancers of Human TRH Receptor: Primary Screen for Enhancers; Thyrotropin-releasing hormone receptor (Homo sapiens), P34981; TRHR cells, fluo-8 calcium fluorescence, EC20 TRH enhancement; enhancement, % at 2 µM; 0.66% of 360,000 active; in the data active = enhancement above about 30%; also: 0% is about no effect
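Enhancer read-out: after compound pinning and an initial kinetic agonist-mode read, an EC20 of TRH (10 nM final) was injected and fluo-8 calcium signal (Ex 480/Em 530) followed at 1 s/cycle for 100 cycles in TRHR-expressing cells.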
D1 potentiator: Potentiators of Human D1 Dopamine Receptor: qHTS; HEK293 TREx D1 cells, calcium flux, dopamine EC20 potentiation; D(1A) dopamine receptor (Homo sapiens), P21728; 0.036% of 360,000 active; potentiation, % at 10 µM; in the data active = potentiation above about 30%; also: 0% is about no effect
An asterisk follows results filed as active; ? = inconclusive; nt = not tested or not shown; ! = a repeat was not active. Rule as the data show it, unless noted: active = activation above about 30%; inactive = the rest.

SMILES | TRHR agonist | USP1-UAF1 inh | D1 antagonist | D1 ag | TRHR PAM | D1 potentiator
CCN(CC)CCCNC(=O)c1ccc2c(=O)n(CCc3ccccc3)c(=O)[nH]c2c1 | 0 | -24% | -16 | 1 | 4 | -2
Cc1c(N=Nc2c(-c3ccc([N+](=O)[O-])cc3)[nH]n(C(N)=S)c2=O)cccc1[N+](=O)[O-] | 0 | ? | -28 | 23 | -1 | -6
CSc1nsc2nc(=O)c(/C=C3\C(C)=Nc4ccccc43)c(N)n12 | 1 | -14% | -9 | 0 | -2 | -2
CCc1ccccc1OCCCCN1CCCCC1 | 1 | -5% | -56* | 4 | -1 | -10
Cc1cc(C)nc(NCCC(=O)O)n1 | 1 | -15% | -58* | 9 | 1 | -8
Cc1cccn2c(=O)cc(COc3cccc(NC(=O)c4cccc(Cl)c4)c3)nc12 | 0 | -6% | -14 | -2 | 5 | -3
CCCCCC(=O)N/N=C/c1cccs1 | 0 | -9% | -47* | -1 | -4 | 1
Cc1ccccc1CSc1nc2c(sc3ccccc32)c(=O)n1CCCOC(C)C | 0 | ? | 15 | 2 | -2 | 0
Cc1ccc2nc(SCc3nnc(-c4ccccc4)o3)[nH]c2c1 | -1 | -19% | 12 | -1 | 9 | 0
COc1cccc(C(c2sc3ncnn3c2O)N2CCN(C(=O)c3ccco3)CC2)c1 (configuration not stated) | -1 | -8% | 6 | 1 | 37* | 2
O=C(CSc1nnc(-c2ccccc2Cl)o1)N1CCCc2ccccc21 | -1 | -17% | -7 | 9 | -2 | -2
Cc1ccc2c(Sc3ccc(Cl)cc3)c(C(=O)NCCC(C)C)[nH]c2c1 | 0 | -16% | 11 | -1 | 6 | 0
CN1CCN(c2ncc3c(n2)CCN(Cc2ccc(Br)s2)C3)CC1 | 1 | -26% | -41* | 9 | -4 | -1
COc1ccc(S(=O)(=O)n2c(C)nc3ccccc32)cc1C | 0 | -20% | -75* | 7 | -5 | -2
O=C(NC(N1CCOCC1)C(Cl)(Cl)Cl)c1ccco1 (configuration not stated) | -1 | -9% | 2 | 14 | 5 | -4
O=C(NC1CCCCC1)C(=O)N(Cc1cccnc1)C(C(=O)NCc1ccco1)c1ccccc1 (configuration not stated) | 0 | nt | -35* | 1 | 3 | -1
O=C(COC(=O)C1CCN(c2ccc(C(F)(F)F)cn2)CC1)Nc1ccc(Cl)cc1 | 2 | -14% | -22 | 11 | 3 | -13
O=C(O)/C=C\C(=O)Nc1ccc(Oc2ccccc2)cc1 | 0 | -16% | -63* | 0 | 6 | -6
Cc1ccc(NC(=S)N/N=C/c2ccc([N+](=O)[O-])s2)cc1 | 6 | -25% | 10 | 31* | -3 | -4
Cc1ccc(NC(=O)CSc2nc3nc(C)c(Cc4ccccc4)c(C)n3n2)cc1 | 0 | -10% | 16 | 2 | 1 | 0
COc1ccc(-c2nc3sc(CCNC(=O)C(=O)Nc4cccc(NC(C)=O)c4)c(C)n3n2)cc1 | 1 | -10% | nt | 13 | -6 | -3
Cn1nc(C(=O)NNC(=O)COc2ccccc2)c2ccccc2c1=O | 1 | -18% | -35* | 0 | -10 | 1
CCC(C)(C)c1ccc(OCCCC[n+]2cccc(C)c2)c(C(C)(C)CC)c1 | 1 | -15% | -15 | 169* | 1 | -7
